Screening results as filed in PubChem BioAssay.
Only some compounds are listed: those with a hit (about 11% of all), similar ones and a draw of the others.
IMPase Li cell = membrane-permeable IMPase blocker, potentiated with lithium. CHO-M1 cells, IP1 TR-FRET (IP-One), carbachol + lithium. Potency, µM (doses to about 59.4 µM), for the others: at the highest dose activity, negative = IMPase inhibition, hits mostly inhibitors. hit rate 0.35% among 210,000. AID 1457; active = well fitted curve in the direction sought with a large enough effect; inconclusive = small, poorly fitted or top-dose-only effect, or another doubt; inactive = no such curve, though single readings can be large; an effect the other way counts as inactive or inconclusive;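 also: IP1 builds up when IMPase is blocked and the TR-FRET signal falls; potency is read from the fitted curve at half-maximal effect; plate controls were basal vehicle for no effect and high inhibitor control for full effect; nearly all actives have a fitted effect of over 50% in size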
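CHO-M1, 2000 cells/well, 16–30 h culture; cpd + low Li+, 30 min 37C; lysis with d2-IP1/Eu-anti-IP1 Ab, 10 min RT; TR-FRET 665/620 ratio and 620 channel; AC50 via Hill.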
12-hLO inh = blocks human 12-lipoxygenase activity | P18054 | purified 12-hLO, xylenol orange hydroperoxide absorbance | Potency, µM (top dose mostly 57.1 µM), for inactives: at the highest dose activity change, negative = inhibition, usual class: inhibitors | hit rate 0.12% among 150,000 | AID 1452; active = well fitted curve in the direction sought with a large enough effect; inconclusive = small, poorly fitted or top-dose-only effect, or another doubt; inactive = no such curve, though single readings can be large; an effect the other way counts as inactive or inconclusive; also: potency is read from the fitted curve at half-maximal effect; nearly all actives have a fitted effect of over 55% in size
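Xylenol orange chromogenic assay: hydroperoxide from 12hLO oxidises Fe(II), giving red-shifted Fe(III)-XO absorbance. Conditions: 150 nM enzyme, 40 uM arachidonic acid, 25 mM Hepes pH 7.0, 0.01% Triton X-100, 30 min, room temperature.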
HPGD inh = blocks human HPGD enzyme activity; P15428; purified HPGD, NADH fluorescence kinetic, PGE2 substrate; Potency, µM, without a hit: at the top dose activity change, negative = inhibition, usual class: inhibitors; hit rate 4.3% among 150,000; also: potency is read from the fitted curve at half-maximal effect
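20 nM HPGD preincubated 15 min at room temperature with compound in 50 mM Tris-HCl pH 8, 0.01% Tween 20. Started with 1 mM NAD+ and 30 uM prostaglandin E2; NADH fluorescence (360/450 nm) read 5 times over 30-s intervals, last minus first.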
IMPase cell inh = cell-permeable inhibitors of inositol monophosphatase (IMPase). CHO-M1 cells, IP1 accumulation, HTRF TR-FRET ratio. inhibition (IP1 accumulation), % at 46.1 µM. 120,000 tested, under 10 active; active = well fitted curve in the direction sought with a large enough effect in the signal ratio, not every such curve was filed as active; inconclusive = small, poorly fitted or top-dose-only effect, or a change in a side signal; inactive = no such curve, though single readings can be large or run the other way; the % refers to the signal ratio;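 also: cells stimulated with carbachol in lithium chloride buffer; plate controls were DMSO basal wells for no effect and reference inhibitor wells for full effect; higher means more IMPase inhibition seen as more IP1 and lower FRET ratio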
Target sequence (P97697 whole entry, looked up): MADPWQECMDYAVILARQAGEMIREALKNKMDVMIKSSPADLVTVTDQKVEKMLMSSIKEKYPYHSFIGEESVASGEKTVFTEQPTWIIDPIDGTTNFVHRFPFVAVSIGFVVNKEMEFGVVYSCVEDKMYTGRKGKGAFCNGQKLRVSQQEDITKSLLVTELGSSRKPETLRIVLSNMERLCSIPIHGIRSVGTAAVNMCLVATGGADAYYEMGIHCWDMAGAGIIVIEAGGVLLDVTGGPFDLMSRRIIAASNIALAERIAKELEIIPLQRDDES
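Measured: the HTRF emission ratio (665/620 nm) plus the 620 nm donor channel, each fitted to the Hill equation to give AC50. Cells were CHO-M1 given compounds up to 46 uM and a 30 min carbachol stimulation at 37C.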
PNC inhibitor = perinucleolar compartment assembly inhibition. PC3M PTB-GFP, PNC prevalence imaging, 16 h; hits give low values. activity change (PNC), negative = inhibition, % at 10 µM. hit rate 3.1% among 140,000;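 active = readout at or below -70, meaning at least 70% loss of cells showing the perinucleolar compartment, a nuclear body marking cancer cells; inconclusive = readout between -30 and a set limit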;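 also: plate controls were DMSO wells for no effect and camptothecin positive control wells for full effect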
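Read-out is percentage of cells bearing a perinucleolar compartment, from automated 20x imaging of fixed, Hoechst-stained PC3M PTB-GFP cells. Cells were seeded 4 h, then exposed 16 h to compound (23 nl of library stock) in duplicate plates.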
ALDH1A1 inh = blocks purified human ALDH1A1 activity; Purified ALDH1A1, NADH fluorescence, propionaldehyde substrate; Potency, µM (doses to about 75.3 µM), for inactives: at the highest dose activity, negative = inhibition, usual class: inhibitors; hit rate 7.3% among 220,000; AID 1030;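 also: potency is read from the fitted curve at half-maximal effect; plate controls were no enzyme wells and a reference inhibitor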
Target sequence (P00352 whole entry, looked up): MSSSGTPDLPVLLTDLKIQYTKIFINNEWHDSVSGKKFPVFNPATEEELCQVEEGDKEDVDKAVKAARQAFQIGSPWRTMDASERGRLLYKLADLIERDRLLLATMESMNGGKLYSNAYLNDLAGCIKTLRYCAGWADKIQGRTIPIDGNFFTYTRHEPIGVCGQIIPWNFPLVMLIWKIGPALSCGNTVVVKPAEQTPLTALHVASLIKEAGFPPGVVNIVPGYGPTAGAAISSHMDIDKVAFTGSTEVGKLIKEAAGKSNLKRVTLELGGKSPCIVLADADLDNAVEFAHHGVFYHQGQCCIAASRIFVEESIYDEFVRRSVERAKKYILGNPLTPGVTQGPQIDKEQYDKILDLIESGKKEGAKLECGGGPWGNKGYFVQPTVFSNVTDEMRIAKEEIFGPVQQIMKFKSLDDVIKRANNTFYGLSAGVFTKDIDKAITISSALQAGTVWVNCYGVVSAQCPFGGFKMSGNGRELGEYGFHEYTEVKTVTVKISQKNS
Numbers without * were called inactive; ? = inconclusive; . = no result shown; ! = not active in a repeat; [ ] = dose if it differs, or a comment. Unless noted, calls follow the shape of the dose curve; as a rule, active = well fitted inhibition curve with a large enough effect (not every such curve was filed as active); inconclusive = small, poorly fitted or top-dose-only effect, or another doubt; inactive = no such curve, though single readings can be large or run the other way. Unless noted, % is scaled to controls: 0 for no effect and ±100 for the full control effect.

SMILES	IMPase Li cell	12-hLO inh	HPGD inh	IMPase cell inh	PNC inhibitor	ALDH1A1 inh
CCOC(=O)c1c(/N=C/c2c(O)n(-c3ccc(F)cc3)c(=S)[nH]c2=O)sc2c1CCCC2	-15%[38.3 µM]	-3%	0%	7	-11	18µM*
[CH3][Hg][Cl]	3%	-1%	?	.	.	0.71µM*
CC(C)(C)OOC(=O)c1ccccc1	-13%	-3%	-9%	.	.	?
CCc1cccc(C)c1N(C(=O)CCl)C(C)COC (centres undefined)	4%	10%	-7%	.	.	6%
Cc1ccc(N2C(=O)NC(=O)/C(=C\c3ccoc3)C2=O)cc1	2%	.	.	.	.	?
NC1CCc2cc(O)c(O)cc2C1 (centres undefined)	9%	.	-14%	.	.	7.9µM*!
N#CCCC#N	-8%	-4%	-10%	.	.	28µM*
COc1ccc(S(=O)(=O)Nc2cc([N+](=O)[O-])ccc2OC)cc1	15%	-2%	-22%	.	32	?
COc1ccc(C)cc1NC(=O)CN1CCN(CC(=O)Nc2ccccc2F)CC1	11%	1%	1%	6	?	?
C/C=C/c1ccc(OC)cc1	5%	.	-9%	.	.	?
CC1CC(C)CN(CC(=O)c2ccc(OC(F)F)cc2)C1 (centres undefined)	10%	2%	-9%	3	?	1.3µM*
O=C1NC(=O)N(CCc2ccc(F)cc2)C(=O)/C1=C\C=C\c1ccccc1	8%	.	.	.	.	1.6µM*
CCn1nc(-c2ccccc2)nc2c(=O)n(C)c(=O)nc1-2	25%	-6%	-14%	6	-100*	?
CCn1c(C)cc(/C=C2\C(=O)NC(=O)N(c3ccccc3C)C2=O)c1C	-1%	.	.	.	.	-13%
O=C1CC(c2ccccc2)CC(O)=C1C=NCCN1CCN(C(=O)Cc2ccccc2)CC1 (centres undefined)	12%[38.3 µM]	-2%	-7%	4	36	-7%
CCCCC/C=C\C/C=C\C/C=C\C/C=C\CCCC(=O)Nc1ccc(O)cc1	13%	-20%	35µM*	-3	.	?
c1ccc2c(CCNC3=NCCC3)c[nH]c2c1	-3%[38.3 µM]	1%	-10%	8	-83*	3%
O=P(OCCCl)(OCCCl)OCCCl	10%	0%	-11%	.	.	28µM*
COC(=O)[C@H]1[C@H](c2ccccc2)C(=O)[C@@]2(O)c3ccccc3O[C@@]12c1ccccc1	.	.	.	.	.	1%[13.5 µM]
Oc1c(Cl)cccc1Cl	8%	-2%	-14%	.	.	15%
CCN(CC)S(=O)(=O)c1ccc(N=Cc2c(O)n(-c3ccccc3)c(=O)[nH]c2=O)cc1	-9%[38.3 µM]	-4%	-26%	?	?	22µM*
CC1CCN(C(=O)CCl)CC1	3%	-1%	4%	.	-24	0.35µM*
COc1cc2c(cc1OC)[C@]13CC[N@+]4(C)CC5=CCO[C@H]6CC(=O)N2[C@@H]1[C@@H]6[C@@H]5C[C@]34O	.	1%[11.4 µM]	.	.	.	.
COc1ccc2c3c1O[C@@H]1C(=O)CC[C@@]4(O)[C@@H](C2)N(CC2CC2)CC[C@]314	.	-3%	.	1	.	.
Cc1cc(OC(=O)c2cccs2)c2c3c(c(=O)oc2c1)CCCC3	15%	2%	-6%	.	22	13µM*
SMILES	IMPase Li cell	12-hLO inh	HPGD inh	IMPase cell inh	PNC inhibitor	ALDH1A1 inh
O=[N+]([O-])c1cccc(CN2CCN(Cc3ccc(Cl)cc3)CC2)c1	16%	.	.	.	.	?
FC(F)(F)c1nc2ccc(SSc3ccc4nc(C(F)(F)F)[nH]c4c3)cc2[nH]1	-3%	-1%[11.4 µM]	4µM*	.	.	2.2µM*
CN1C[C@@H](CS(=O)(=O)N(C)C)C[C@H]2c3cccc4c3c(cn4C)C[C@@H]21	.	-3%	.	6	.	.
O=[As](O)(O)c1ccc(NCc2ccccc2)cc1	-6%	-2%[11.4 µM]	0%	.	.	?
O=Cc1ccccc1	8%	1%	-9%	.	.	3.2µM*
CC1COC2=C1C(=O)C(=O)c1c2ccc2c1CCCC2(C)C (centres undefined)	-8%	-6%[0.00818 µM]	20µM*	.	.	22µM*
N[C@H](Cc1ccc2oc3cc(=O)c4ccccc4c-3nc2c1)C(=O)O	-4%	-3%[11.4 µM]	-10%	.	.	?
COc1ccc(CCn2c(O)c(C=NCc3cccnc3)c(=O)[nH]c2=O)cc1OC	15%[38.3 µM]	-6%	-7%	6	2	-7%
CCOC(=O)CSc1nn(-c2ccccc2)c(=S)s1	0%	.	.	.	.	?
O=c1c2ccccc2[se]n1-c1ccccc1	2%	3.2µM*	0.63µM*	2	36	0.22µM*
O=C(Cc1ccccc1)Oc1cccc(N2C(=O)CCC2=O)c1	12%[38.3 µM]	4%	-8%	-2	-100*	-9%
C=CCN1CCc2cccc3c2C1Cc1ccc(O)c(O)c1-3 (centres undefined)	1%	.	?	.	.	?
CC(C)[C@@H](C)/C=C\[C@@H](C)[C@@H]1CC[C@H]2C3=CC=C4C[C@@H](O)CC[C@]4(C)[C@H]3CC[C@]21C	-4%	3%[11.4 µM]	-4%	.	.	-8%[13.5 µM]
O=C(O)c1ccccc1C(=O)O	13%	-5%	-11%	.	.	28µM*
Cc1cc(C)c(C(=O)CN2CCOCC2)c(C)c1	25%[38.3 µM]	-4%	-10%	6	-11	10µM*
C=C1CCC(O)C/C1=C\C=C1/CCCC2(C)C1CCC2C(C)CCCC(C)C (centres undefined)	2%	-15%	-5%	4	.	?
CC(=O)Nc1ccccc1C(=O)OCc1ccc(C(=O)c2ccccc2)cc1	-2%[38.3 µM]	0%	25µM*	8	10	?
COc1cc(=O)[nH]c(SCc2c(F)c(F)c(F)c(F)c2F)n1	20%[38.3 µM]	-5%	16µM*	-6	49	-2%
Cc1nn(Cc2ccccc2)c(C)c1C(=O)OCC(=O)Nc1ccccc1SCC#N	10%[38.3 µM]	-6%	-5%	1	19	25µM*
Cc1nn(-c2ccccc2)c2c1C(c1ccc(F)cc1F)C(C#N)=C(N)O2 (centres undefined)	25%[38.3 µM]	-8%	28µM*	3	?	13µM*
CN(C)c1ccc(/C=C2\CCCN=C2c2cccnc2)cc1	17%	0%	-19%	.	.	?
C[C@@H]1O[C@H]1P(=O)(O)O	.	?	.	3	.	.
COc1ccc(CCNCc2ccc(C)s2)cc1OC	9%	.	.	.	.	2%
Cc1cc(C=C2C(=O)N(C)C(=O)N(C)C2=O)c(C)n1-c1ccccc1	-1%	.	.	.	.	?
CN1C(=O)C(=Cc2ccc(OCCN(C)c3ccccn3)cc2)C(=O)N(C)C1=O	5%	.	.	.	.	7.9µM*
